Data on 94 compounds can be found in PubChem BioAssay AID463190 (Sanford-Burnham Center for Chemical Genomics, 2010).

As a reminder, the inhibition is the change of the read-out against control, counted positive when it falls.

Structures are written as SMILES. The whole screen tested about 330,000 compounds, of which about 7,300 (2.2%) were called active. The sample holds actives, similar compounds and a random draw of the others, so the mix is not that of the screen. Unmarked numbers belong to inactive results.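 Rule for the calls: active = inhibition of at least 40%; inactive = the rest.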

The nature of the assay: growth inhibition of tim10-1 ts yeast – luminescence, uHTS, primary screen (AID 463190).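 Note: mutant grown at 25 °C; 0% = DMSO wells with yeast and 100% = wells holding no yeast.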 Conditions: S. cerevisiae tim10-1 ts strain growth, BacTiter-Glo, 24 h; at 20 µM; active compounds read high.
`CCN(CC)CCN(C(=O)c1cccc([N+](=O)[O-])c1)c1nc2ccc(OC)cc2s1`: the inhibition is 12.5%. For `CCCC(O)(CCC)C(=O)NN(C(=O)CCl)c1cccc(C)c1` the value was 31.5%; for `N/C(Cc1ccc([N+](=O)[O-])cc1)=N\OC(=O)COc1ccc2ccccc2c1`, 68.6% (active). The value for `Cc1cccc(NC(=O)c2sc3nc(N4CCOCC4)c4c(c3c2N)CCCC4)c1` was 32%. The value for `O=C(CC1CCCCC1)NCc1ccccc1` was 11.1%. In the case of `O=C(c1ccc(CSc2ccccc2)cc1)N1CCCCCC1`, the inhibition is 42.3% (active). Take `CCC(C(=O)OCC(=O)Nc1c(Cl)cc(Cl)cc1Cl)c1ccccc1` (centres undefined): the inhibition was 39.5%. For `Cc1ccc(-c2cn3cc(C)ccc3n2)cc1` the value was 51.8% (active). `O=C(O)c1cccc(NC(=S)N/N=C/c2c[nH]c3ccccc23)c1`: the inhibition was 19%. In the case of `CCn1c(CNc2ccc(OC)cc2)nnc1SCC(=O)c1ccc(OC)cc1`, the inhibition is 25.4%.

For the compound `CN(C)CCCN(C(=O)c1ccc(S(=O)(=O)N2CCCCCC2)cc1)c1nc2ccc(Br)cc2s1`, the inhibition was 26.2%. Consider `O=C(NCCc1ccccc1)Oc1ccc(Cl)cc1`, for which the inhibition was 13.9%. The value for `COc1ccc(C(=O)OCC(=O)NCC2CCCO2)cc1[N+](=O)[O-]` (centres undefined) was -1.22%; that for `COc1ccc(/C=C2\SC(=S)N(CCC(=O)Nc3cccc(C(=O)O)c3)C2=O)cc1OC` was 21.8%; that for `CN(C)S(=O)(=O)c1ccc(C(=O)NCC2(N3CCOCC3)CCCCC2)cc1` was -9.36%. For `COc1cnc(-c2ccccn2)nc1Oc1ccc(C(C)(C)C)cc1` the value was 35%; for `COC1=C(N2CCOCC2)C(=O)c2ccccc2C1=O`, 9.96%.

Consider `COC(=O)c1cc(S(=O)(=O)NCC2CCN(Cc3ccc(Cl)cc3)CC2)cn1C`, for which the inhibition is -24.4%. As for `Cc1ccc(N2C(=O)CC(Sc3ncn[nH]3)C2=O)cc1` (centres undefined), the inhibition is 30.2%.

Turning to `C[N+]1(CC(O)COc2ccccc2)CCN(C(=O)c2ccc([N+](=O)[O-])cc2)CC1` (centres undefined), the inhibition was -0.233%. Regarding `CCOC(=O)c1c(Cc2ccc(Cl)cc2)c[nH]c1C`, the inhibition was 29.9%. Consider `COc1ccccc1-n1c(=S)[nH]c2c(sc(=S)n2-c2ccc(C)cc2C)c1=O`, for which the inhibition is 8.48%. For `O=c1[nH]cnc2c1c(-c1ccccc1)cn2-c1ccc(F)cc1` the value was 34.1%; for `CC(=O)Nc1ccccc1OC(=O)N1CCOCC1`, -3.71%.

Take `CS(=O)(=O)c1ccc(Cl)c(NC(=O)COC(=O)c2cccc(S(=O)(=O)N3CCCC3)c2)c1`: the inhibition is -30.8%. The value for `OC1CCCN(c2ncnc3c2nnn3Cc2c(F)cccc2Cl)C1` (centres undefined) was 14.9%; that for `O=C(CCCN1C(=O)/C(=C/c2cccs2)SC1=S)Nc1ccc(O)cc1` was 31.7%. On to `CCOC(=O)c1cc2cc(-c3c(C(=O)OCC)oc4cc(O)cc(O)c4c3=O)ccc2o1`, for which the inhibition is 27.5%.

Regarding `O=C(CC1(O)C(=O)N(CN2CCOCC2)c2ccccc21)c1ccccc1` (centres undefined), the inhibition was 15.9%. The value for `COC(=O)c1cc(S(=O)(=O)N2CCN(c3cc(C)ccc3C)CC2)c[nH]1` was 41.6% (active). For `Cc1ccccc1OCC(=O)Nc1ccc2c(c1)ncn2C` the value was 5.78%; for `CC(C)Oc1ccc(CC(=O)NNC(=S)Nc2ccc(Br)cc2)cc1`, 17.7%; for `CC(C)c1ccc(/C=C2\NC(=O)NC2=O)cc1`, 10.2%. On to `Cc1ccc(C)c(N2CCN(C(=O)CCCCCn3c(=S)[nH]c4ccc(N5CCOCC5)cc4c3=O)CC2)c1`, for which the inhibition was 0.092%. The value for `O=C(NCc1ccccc1Cl)c1csc2c1CCCCC2` was 12.3%; that for `NC(=O)CCC(NS(=O)(=O)c1ccc(Cl)cc1)C(=O)NCc1ccccc1Cl` (centres undefined) was -4.94%. For `Nc1ccccc1Sc1ccc(C(F)(F)F)cc1[N+](=O)[O-]` the value was 40.4% (active). The value for `Cc1cc(/C=C2/SC(=O)N(CC(=O)N3CCCC3)C2=O)ccc1N1CCOCC1` was 3.32%; that for `CCCCC(=O)Nc1nc(C)c(-c2csc(Nc3ccc(Cl)cc3)n2)s1` was 42.5% (active).

Consider `Cc1oc(C(N)=O)cc1COc1ccc(C(N)=O)cc1`, for which the inhibition is -9.15%.

For the compound `Cc1ccc2c(c1)N(CCCC(=O)NCc1cccnc1)C(=O)CO2`, the inhibition is -19.6%.

In the case of `CC(C)NC(=O)/C(C#N)=C\c1ccc(N(C)C)c(Br)c1`, the inhibition was 53.6% (active).

For the compound `COc1ccccc1CNS(=O)(=O)c1ccc2c(c1)NC(=O)CS2`, the inhibition was -7.01%. Consider `CSc1ccc(S(=O)(=O)NC2CCCCC2)cc1`, for which the inhibition was 45.6% (active). Regarding `Cc1ccccc1CC1(CO)CCCN(Cc2ccc3c(c2)OCCO3)C1` (centres undefined), the inhibition is 8.67%. Turning to `COC(=O)CSc1nnc(NC(=O)CCc2ccccc2)s1`, the inhibition was 17.2%. For `O=C(/C=C/c1ccc(Cl)cc1Cl)NCc1ccco1` the value was 41.9% (active); for `CN(C(=O)COC(=O)CNC(=O)C12CC3CC(CC(C3)C1)C2)c1ccccc1`, 4.63%. For `Cc1cccc(-c2c(NC(=O)c3ccco3)oc3ccc(Cl)cc3c2=O)c1` the value was 7.38%. The value for `Nc1nonc1-n1nnc(C(=O)N/N=C/c2c[nH]c3ccccc23)c1-c1ccccc1` was 11.6%; that for `CCN(CC(=O)NCc1ccco1)S(=O)(=O)c1ccc(F)cc1` was -17.2%. With `CC(=O)Oc1c(C(=O)c2nnc(C)o2)c(=O)n(Cc2ccccc2)c2ccccc12`, the inhibition was 7.1%.

On to `COc1ccc(/C=N/Nc2ncnc3sc4c(c23)CCCC4)cc1O`, for which the inhibition is 40.7% (active). For `CCCC(NCC(=O)Nc1ccccc1C(=O)NC1CC1)c1ccccc1` (centres undefined), the inhibition was 11.8%. For `Fc1cccc2ncnc(OCc3ccccc3)c12` the value was 5.91%. As for `Nc1ccc(-c2nnc(-c3ccccc3)o2)cc1`, the inhibition is -11.5%.

Turning to `COc1ccc(CCCc2nnc(SCc3nc4ccccc4c(=O)[nH]3)n2C)cc1`, the inhibition is 19.4%. As for `O=C(CCN1C(=O)c2ccncc2C1=O)Nc1cc(F)ccc1F`, the inhibition was 7.78%.

With `CSc1ccc(CN2C(=O)NC3(CCCCCC3)C2=O)cc1`, the inhibition is 23.7%. The value for `CCc1nc2sc(C(=O)O)c(N)c2c2c1CCCC2` was -71.8%; that for `CN1C(=O)C2(OCCCO2)c2cc(Cl)ccc21` was -14.9%; that for `CCOc1ccc(C2C(C#N)=C(N)N(N(C)C)C3=C2C(=O)CCC3)cc1` (centres undefined) was 12.1%. For `COC(=O)CSc1snnc1-c1ccc(Cl)c(Cl)c1` the value was 47.3% (active); for `O=C1COc2ccc(S(=O)(=O)Nc3ccc(OC(F)(F)F)cc3)cc2N1`, 18.6%. For `COc1ccc(C(=O)OCC(=O)c2ccc(Cl)s2)c(OC)c1OC` the value was 6.36%; for `CCOc1ccc(NC(=O)c2ccc(NC(=O)CN3C(=O)C(=O)N(CC(C)C)C3=O)cc2)cc1`, 2.57%; for `CCOC(=O)C1CCN(C(=O)Cn2nc(C)c3c(C)n(-c4ccccc4)nc3c2=O)CC1`, 27.3%.

For the compound `COc1ccc(Cc2nnc(SCC(=O)Nc3ccc(C)c(C)c3)o2)cc1OC`, the inhibition is 7.89%. The value for `CCOC(=O)c1c(C)oc2cc(Br)c(OCC(N)=O)cc12` was 1.54%; that for `O=C(Nc1ccccc1)c1nnsc1S(=O)(=O)c1ccc(Cl)cc1` was 87.7% (active). The value for `CCn1nccc1C(=O)Nc1ccc(S(=O)(=O)NC23CC4CC(CC(C4)C2)C3)cc1` was 26.7%; that for `CC1=C(C(N)=O)C(c2ccc(F)cc2)n2nc(CCCO)nc2N1` (centres undefined) was 15.6%. For the compound `O=C(NN=Cc1ccc(N2CCOCC2)cc1)c1cc2ccccc2cc1O`, the inhibition was 0.793%. Turning to `Cc1cc(C)cc(NC(=O)NC2CCCCCCC2)c1`, the inhibition was 14.5%. The value for `Cc1sc2nc(CC(N)=O)[nH]c(=O)c2c1-c1ccccc1` was 6.26%. For `COc1ccc(S(=O)(=O)N2CCN(CC(=O)N3CCOCC3)CC2)cc1OC` the value was -6.09%. For `CC1CCC2(CC1)NC(=O)N(CC(=O)c1ccc3c(c1)OCO3)C2=O` (centres undefined) the value was -17.1%; for `COc1ccc(C(=O)C2CCCN(C(=O)c3ccc(OC)o3)C2)c(C)c1` (centres undefined), 20.5%; for `O=[N+]([O-])c1ccc2oc(-c3cccc(O)c3)nc2c1`, 45.7% (active). Take `O=C(NC1CCCCCC1)c1cccnc1Sc1ccc(Cl)cc1`: the inhibition was 17.4%.

Turning to `O=C(NCc1ccco1)c1cccn2c(=O)c3c4c(sc3nc12)CCCC4`, the inhibition is 41.6% (active). On to `CC(C)c1cc(CN2CCOCC2)cc(C(C)C)c1O`, for which the inhibition is -5.76%. The value for `Cc1cnc(CN(C)C(=O)CC2C(=O)NCCN2Cc2cccc(F)c2F)[nH]1` (centres undefined) was 0.623%; that for `C/C(=N\NC(=S)NCc1ccccc1)c1ccc(Cl)cc1` was 22.9%; that for `COc1ccc(C2CC(c3ccc(C)cc3)Nc3ncnn32)cc1` (centres undefined) was 31.2%. `Cc1cc(C(=O)OCC(=O)Nc2ccc(F)c(F)c2)c(C)o1`: the inhibition was -15.7%. The value for `O=S(=O)(Nc1cccc(Oc2ccc(Cl)cc2)n1)c1ccc(F)cc1` was 43.9% (active); that for `COc1cc(C(=O)N(C)Cc2cccc(OC)c2OC)ccc1OCC(=O)Nc1cccc(C(F)(F)F)c1` was 20.8%. The value for `COc1cc(Cl)c(C)cc1NC(=O)CSc1nnc(-c2cccnc2)n1Cc1ccco1` was 22.4%; that for `CCOc1ccc(NC(=O)CN(C)C(=O)c2c(C)noc2C)cc1OCC` was -5.08%; that for `O=C(NC(Nc1nc2ccc([N+](=O)[O-])cc2s1)(C(F)(F)F)C(F)(F)F)c1ccccc1` was 85.4% (active). For `O=C(O)CSCc1ccc(C(=O)O)o1` the value was 3.55%. As for `O=C(Oc1ccc(-c2nc(-c3ccccn3)no2)cc1)c1ccccc1`, the inhibition is 51.2% (active). The value for `CC(CNS(=O)(=O)c1ccc(Br)cc1)CN(C)C` (centres undefined) was 6.17%.
